Where “and” joins values, the source holds several entries; their conditions need not be identical. Equal entries are not always repeated. Results filed as inconclusive are left out. Entries that show only a call come without a potency. Values without a mark were called inactive. Calls of active or inactive are those of the source. Calls follow the shape of the dose curve; as a rule, active = well fitted curve in the direction sought with a large enough effect in the repeat runs; inconclusive = weak or mixed curves; inactive = no such curve, though single readings can be large; an effect the other way counts as inactive or inconclusive.

Nuclear receptor subfamily 1 group I member 2 (Rattus norvegicus), sequence (Q9R1A7 whole entry, looked up): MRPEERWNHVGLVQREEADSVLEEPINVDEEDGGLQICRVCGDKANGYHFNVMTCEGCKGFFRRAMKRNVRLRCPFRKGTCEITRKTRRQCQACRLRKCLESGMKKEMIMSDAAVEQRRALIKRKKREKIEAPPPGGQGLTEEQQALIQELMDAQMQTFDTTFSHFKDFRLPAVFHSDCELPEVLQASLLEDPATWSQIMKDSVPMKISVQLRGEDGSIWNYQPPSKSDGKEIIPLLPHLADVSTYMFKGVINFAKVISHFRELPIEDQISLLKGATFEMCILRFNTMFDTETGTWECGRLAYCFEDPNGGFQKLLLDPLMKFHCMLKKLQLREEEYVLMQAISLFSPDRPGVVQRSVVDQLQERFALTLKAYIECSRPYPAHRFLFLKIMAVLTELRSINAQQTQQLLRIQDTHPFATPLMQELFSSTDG

System in the first assay: not listed separately
Kind of assay: Caspase-3/7 induction in HepG2 cells by small molecules, qHTS cell viability counter screen (AID 1346981). Also: nearly all actives have a fitted effect of over 30% in size. Also: potency is read from the fitted curve at half-maximal effect. As to conditions: CellTiter-Fluor fluorescence, 17 h; series mostly up to 92.4 µM. In a few lines:
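Wild-type HepG2 cells (2,000/well) were allowed to settle for 5 hr at 37 C, 5% CO2, then dosed with compounds in DMSO by pin transfer. After 16 hr at 37 C, CellTiter-Fluor was added and fluorescence read 1 hr later.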
With `COC(C)(C)OC`, the Potency entry was “inactive”.

In the case of `CCC(Cl)CC(Cl)C(Cl)C(Cl)C(Cl)C(C)Cl` (centres undefined), the activity change, negative = cytotoxicity is 1.11% [at 19 µM].

In the case of `COc1ccc(C2C(=O)c3ccccc3C2=O)cc1`, the Potency result was “inactive”.

As to `O=C(O)c1cccc(Oc2ccccc2)c1`, the Potency entry is “inactive”.

For the molecule `Cc1cc(CCCOc2c(C)cc(-c3noc(C(F)(F)F)n3)cc2C)on1`, the Potency result is “inactive”.

`CCc1ccc(C)cc1`: the Potency result is “inactive”.

Regarding `CO[C@@H]1[C@@H](OC)[C@H](C)[C@@](O)(CC(=O)O)O[C@H]1[C@H](C)[C@H]1O[C@@]2(CC[C@@](C)([C@H]3CC[C@@](C)([C@@H]4O[C@@H]([C@H]5O[C@](C)(O)[C@H](C)C[C@@H]5C)C[C@@H]4OC4C[C@H](OC)[C@@H](OC)[C@H](C)O4)O3)O2)C[C@H](O)[C@H]1C` (some centres undefined), the Potency was 3.76 µM (active).

`CCOC(=O)N1CCC(Nc2ccc(Cl)cc2N)CC1`: the Potency result was “inactive”.

Take `O=P(O)(O)Oc1ccccc1`: the Potency entry was “inactive”.

Consider `CCC(C)(C)C(=O)O`, for which the Potency entry is “inactive”.

Regarding `Oc1ccc2c(c1)Cc1ccccc1-2`, the Potency entry was “inactive”.

With `CCN(CC)c1ccc(C(=C2C=CC(=[N+](CC)CC)C=C2)c2ccc(S(=O)(=O)O)cc2S(=O)(=O)[O-])cc1`, the Potency was 19.3 µM (active).

On to `O=C(O)CN1C(=O)c2cccc3cccc(c23)C1=O`, for which the Potency entry was “inactive”.

Take `C=C(C)c1ccccc1`: the Potency entry was “inactive”.

In the case of `CC(=O)c1ccc[nH]1`, the Potency result is “inactive”.

`CC(C)(O)c1coc(S(=O)(=O)NC(=O)Nc2c3c(cc4c2CCC4)CCC3)c1`: the Potency entry was “inactive”.

With `CCOc1ncc(F)c(=O)[nH]1`, the Potency entry is “inactive”.

For the molecule `CC1CCCO1` (centres undefined), the Potency entry was “inactive”.

In the case of `Cc1cccc2sc(N)nc12`, the Potency entry is “inactive”.

Take `NC(=O)c1ccccc1[N+](=O)[O-]`: the Potency entry is “inactive”.

On to `O=C(O)CCC(=O)OC[C@@H](NC(=O)C(Cl)Cl)[C@H](O)c1ccc([N+](=O)[O-])cc1`, for which the Potency entry was “inactive”.

`NC(=O)CCCCC(N)=O`: the Potency result was “inactive”.

Turning to `Cc1c[nH]c2ccccc12`, the Potency result is “inactive”.

Take `CC(C)CC(O)CC(C)C`: the Potency entry was “inactive”.

As to `CC(CN(CCN(CC(C)OCCO)CC(C)OCCO)CC(C)OCCO)OCCO` (centres undefined), the Potency entry is “inactive”.

`O=C(c1ccccc1)C1CCC1`: the Potency entry was “inactive”.

As to `COc1ccc2nc(S(=O)Cc3ncc(C)c(OC)c3C)[nH]c2c1` (centres undefined), the Potency entry was “inactive”.

As to `CC(C)N(C)C`, the Potency entry was “inactive”.

Turning to `O=C1OC(=O)c2c(Br)c(Br)c(Br)c(Br)c21`, the Potency result was “inactive”.

For the molecule `O=C(CCS)OCC(COC(=O)CCS)(COC(=O)CCS)COC(=O)CCS`, the Potency result was “inactive”.

Take `O=C(O)CCCc1c[nH]c2ccccc12`: the Potency entry was “inactive”.

On to `CCCCCc1ccco1`, for which the Potency entry is “inactive”.

For the molecule `CCCCCCCCCCCC(=O)OCC(O)CO` (centres undefined), the Potency entry is “inactive”.

On to `CCN(CC)CCNC(=O)c1cc(Cl)c(N)cc1OC`, for which the Potency entry was “inactive”.

For a further assay, the target named is Nuclear receptor subfamily 1 group I member 2 (Homo sapiens) (UniProt O75469). Put plainly: Human pregnane X receptor (PXR) small molecule agonists, qHTS assay (AID 1346982). Also: nearly all actives have a fitted effect of over 35% in size. Also: potency is read from the fitted curve at half-maximal effect. As to conditions: PXR-Luc HepG2, CYP3A4 luciferase reporter, 24 h; series mostly up to 92.4 µM. An outline of the steps: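 PXR-Luc HepG2 cells (CYP3A4 promoter-driven luciferase) were seeded in medium with 5% charcoal-stripped FBS, left 5 hr at 37 C, then exposed to compounds in DMSO for 24 hr. Luminescence was read after ONE-Glo addition.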
Nuclear receptor subfamily 1 group I member 2 (Homo sapiens), sequence (O75469 whole entry, looked up): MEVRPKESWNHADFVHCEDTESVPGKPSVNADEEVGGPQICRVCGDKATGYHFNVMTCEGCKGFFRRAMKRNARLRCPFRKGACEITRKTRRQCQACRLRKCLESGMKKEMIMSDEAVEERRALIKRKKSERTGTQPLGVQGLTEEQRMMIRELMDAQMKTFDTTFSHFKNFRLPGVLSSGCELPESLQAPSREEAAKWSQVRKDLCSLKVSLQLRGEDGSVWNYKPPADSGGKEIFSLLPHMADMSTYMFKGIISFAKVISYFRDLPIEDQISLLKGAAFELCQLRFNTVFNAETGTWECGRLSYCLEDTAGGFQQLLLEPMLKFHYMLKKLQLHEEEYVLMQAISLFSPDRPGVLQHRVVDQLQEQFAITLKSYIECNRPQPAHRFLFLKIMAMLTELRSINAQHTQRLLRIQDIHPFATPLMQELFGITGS
In general terms: Quantitative high-throughput screening tests each substance at several concentrations.
On to `CCC(Cl)CC(Cl)C(Cl)C(Cl)C(Cl)C(C)Cl` (centres undefined), for which the Potency is 1.19 µM (active).

Consider `Cc1cc(CCCOc2c(C)cc(-c3noc(C(F)(F)F)n3)cc2C)on1`, for which the Potency is 21.1 µM (active).

With `CCc1ccc(C)cc1`, the Potency entry is “inactive”.

For the molecule `Cc1ccc2nc(N)[nH]c(=O)c2c1Sc1ccncc1`, the Potency result is “inactive”.

With `CCOC(=O)N1CCC(Nc2ccc(Cl)cc2N)CC1`, the Potency entry was “inactive”.

Consider `CCC(C)(C)C(=O)O`, for which the Potency entry was “inactive”.

Turning to `CCN(CC)c1ccc(C(=C2C=CC(=[N+](CC)CC)C=C2)c2ccc(S(=O)(=O)O)cc2S(=O)(=O)[O-])cc1`, the Potency result was “inactive”.

As to `C=C(C)c1ccccc1`, the Potency result was “inactive”.

In the case of `CC(=O)c1ccc[nH]1`, the Potency result was “inactive”.

Regarding `CC(C)(O)c1coc(S(=O)(=O)NC(=O)Nc2c3c(cc4c2CCC4)CCC3)c1`, the Potency entry was “inactive”.

Regarding `CCOc1ncc(F)c(=O)[nH]1`, the Potency entry was “inactive”.

Consider `Cc1cccc2sc(N)nc12`, for which the Potency was 55.1 µM (active).

Regarding `NC(=O)c1ccccc1[N+](=O)[O-]`, the Potency entry was “inactive”.

For the molecule `O=C(O)CCC(=O)OC[C@@H](NC(=O)C(Cl)Cl)[C@H](O)c1ccc([N+](=O)[O-])cc1`, the Potency result is “inactive”.

As for `CC(C)CC(O)CC(C)C`, the Potency entry is “inactive”.

As to `CC(CN(CCN(CC(C)OCCO)CC(C)OCCO)CC(C)OCCO)OCCO` (centres undefined), the Potency is 3.31 µM (active).

On to `CC(C)N(C)C`, for which the Potency result is “inactive”.

Regarding `O=C1OC(=O)c2c(Br)c(Br)c(Br)c(Br)c21`, the Potency result is “inactive”.

For the molecule `O=C(CCS)OCC(COC(=O)CCS)(COC(=O)CCS)COC(=O)CCS`, the Potency result is “inactive”.

On to `O=C(O)CCCc1c[nH]c2ccccc12`, for which the Potency entry is “inactive”.

`CCN(CC)CCNC(=O)c1cc(Cl)c(N)cc1OC`: the Potency entry is “inactive”.

The next assay addresses Nuclear receptor subfamily 1 group I member 2 (Rattus norvegicus) (UniProt Q9R1A7). Kind of assay: Rat pregnane X receptor (rPXR) activation by small molecules, qHTS assay (AID 1346983). Also: nearly all actives have a fitted effect of over 20% in size. The conditions noted are these: rPXR luciferase reporter cells, One-Glo luminescence, 24 h; max activation: hits give high values. An outline of the steps: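 Cell-based rPXR activation assay: rPXR cells, 2,000 per well, rested 5hr at 37 C, then exposed to compounds in DMSO for 24 hr at 37 C. Luciferase activity read by One-Glo luminescence after 30 min at room temperature.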
For the molecule `COc1ccc(C2C(=O)c3ccccc3C2=O)cc1`, the max activation is 8.42%.

`Cc1ccc2nc(N)[nH]c(=O)c2c1Sc1ccncc1`: the max activation is -1.84%.

As for `CCCc1nc2c(C)cc(-c3nc4ccccc4n3C)cc2n1Cc1ccc(-c2ccccc2C(=O)O)cc1`, the max activation is -2.19%.

For the molecule `O=C(O)CN1C(=O)c2cccc3cccc(c23)C1=O`, the max activation is -2.76%.

Take `Cc1c[nH]c2ccccc12`: the max activation is -6.59%.

Consider `CCCCCCCCCCCC(=O)OCC(O)CO` (centres undefined), for which the max activation was -6.09%.

Another assay deals with Cytochrome P450 2D6 (Homo sapiens) (UniProt P10635). Kind of assay: Cytochrome P450 Family 2 Subfamily D Member 6 (CYP2D6) small molecule antagonists: luciferase reporter qHTS assay (AID 1671196). Also: nearly all actives have a fitted effect of over 50% in size. Also: potency is read from the fitted curve at half-maximal effect. The conditions noted are these: P450-Glo CYP2D6 enzyme assay, luciferin luminescence, 1 h; series mostly up to 115 µM. In a few lines: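 CYP2D6 enzyme–substrate mix was held with compound for 10 min at room temperature, then NADPH regeneration solution was added and the reaction ran 1 h at room temperature. Luciferin product was detected by luminescence after 20 min with detection reagent.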
Cytochrome P450 2D6 (Homo sapiens), sequence (P10635 whole entry, looked up): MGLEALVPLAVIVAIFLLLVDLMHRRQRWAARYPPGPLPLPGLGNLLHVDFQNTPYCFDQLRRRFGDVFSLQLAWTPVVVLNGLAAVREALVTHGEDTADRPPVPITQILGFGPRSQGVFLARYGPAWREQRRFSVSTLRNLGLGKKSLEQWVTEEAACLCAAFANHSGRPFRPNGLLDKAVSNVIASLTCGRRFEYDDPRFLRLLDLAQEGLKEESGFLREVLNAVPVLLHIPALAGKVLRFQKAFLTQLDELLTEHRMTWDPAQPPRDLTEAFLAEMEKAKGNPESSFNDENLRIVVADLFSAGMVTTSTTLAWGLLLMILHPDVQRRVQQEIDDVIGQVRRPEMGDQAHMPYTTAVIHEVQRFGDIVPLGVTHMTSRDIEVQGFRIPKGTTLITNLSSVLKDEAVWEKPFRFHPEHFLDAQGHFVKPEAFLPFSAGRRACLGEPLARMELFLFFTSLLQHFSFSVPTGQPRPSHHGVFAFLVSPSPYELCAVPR
A general note: A reporter such as luciferase makes a cellular process visible.
As to `COC(C)(C)OC`, the Potency result was “inactive”.

On to `CCC(Cl)CC(Cl)C(Cl)C(Cl)C(Cl)C(C)Cl` (centres undefined), for which the activity change, negative = inhibition was -20% [at 23.6 µM].

`COc1ccc(C2C(=O)c3ccccc3C2=O)cc1`: the Potency result is “inactive”.

As to `O=C(O)c1cccc(Oc2ccccc2)c1`, the Potency result was “inactive”.

As for `COc1cc(C(C)=O)ccc1OCCCN1CCC(c2noc3cc(F)ccc23)CC1`, the Potency was 11 µM (active).

On to `CCc1ccc(C)cc1`, for which the Potency result was “inactive”.

`CO[C@@H]1[C@@H](OC)[C@H](C)[C@@](O)(CC(=O)O)O[C@H]1[C@H](C)[C@H]1O[C@@]2(CC[C@@](C)([C@H]3CC[C@@](C)([C@@H]4O[C@@H]([C@H]5O[C@](C)(O)[C@H](C)C[C@@H]5C)C[C@@H]4OC4C[C@H](OC)[C@@H](OC)[C@H](C)O4)O3)O2)C[C@H](O)[C@H]1C` (some centres undefined): the Potency entry is “inactive”.

Turning to `Cc1ccc2nc(N)[nH]c(=O)c2c1Sc1ccncc1`, the Potency was 15.5 µM (active).

As for `CCC(C)(C)C(=O)O`, the Potency entry was “inactive”.

In the case of `CCCc1nc2c(C)cc(-c3nc4ccccc4n3C)cc2n1Cc1ccc(-c2ccccc2C(=O)O)cc1`, the Potency entry was “inactive”.

As to `Oc1ccc2c(c1)Cc1ccccc1-2`, the Potency result is “inactive”.

Take `CCN(CC)c1ccc(C(=C2C=CC(=[N+](CC)CC)C=C2)c2ccc(S(=O)(=O)O)cc2S(=O)(=O)[O-])cc1`: the Potency was 20 µM (active).

For `CC(=O)c1ccc[nH]1`, the Potency result is “inactive”.

In the case of `CC(C)(O)c1coc(S(=O)(=O)NC(=O)Nc2c3c(cc4c2CCC4)CCC3)c1`, the Potency entry was “inactive”.

As for `CCOc1ncc(F)c(=O)[nH]1`, the Potency entry was “inactive”.

On to `CC1CCCO1` (centres undefined), for which the Potency entry is “inactive”.

Consider `NC(=O)c1ccccc1[N+](=O)[O-]`, for which the Potency result was “inactive”.

With `O=C(O)CCC(=O)OC[C@@H](NC(=O)C(Cl)Cl)[C@H](O)c1ccc([N+](=O)[O-])cc1`, the Potency result is “inactive”.

In the case of `NC(=O)CCCCC(N)=O`, the Potency result was “inactive”.

On to `Cc1c[nH]c2ccccc12`, for which the Potency result is “inactive”.

As for `CC(C)CC(O)CC(C)C`, the Potency result is “inactive”.

Consider `O=C(c1ccccc1)C1CCC1`, for which the Potency entry is “inactive”.

Consider `COc1ccc2nc(S(=O)Cc3ncc(C)c(OC)c3C)[nH]c2c1` (centres undefined), for which the Potency was 5.57 µM (active) and 17.4 µM (active).

On to `CC(C)N(C)C`, for which the Potency entry is “inactive”.

On to `O=C1OC(=O)c2c(Br)c(Br)c(Br)c(Br)c21`, for which the Potency result is “inactive”.

`O=C(CCS)OCC(COC(=O)CCS)(COC(=O)CCS)COC(=O)CCS`: the Potency result is “inactive”.

On to `O=C(O)CCCc1c[nH]c2ccccc12`, for which the Potency result is “inactive”.

As to `CCN(CC)CCNC(=O)c1cc(Cl)c(N)cc1OC`, the Potency is 7.76 µM (active).
